In PubChem BioAssay (NCI):
About 83,000 compounds went through this panel and 20% of them were active in at least one assay; those are over-represented in the sample as a whole.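 Single-dose data. Exposure time 48 hours. Values below 10 considered active.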 Values without a mark were called inactive. The source made the active and inactive calls.

How the values were obtained:
Assay in all cases: NCI-60 one-dose screen, 48 h (100 = growth as untreated, 0 = no growth, -100 = all killed)
NCI-H23 lung = conditions: 10 µM unless noted
NCI-H226 lung = conditions: 10 µM unless noted
NCI-H322M lung = conditions: 10 µM unless noted
HOP-62 NSCLC = conditions: 10 µM unless noted
NCI-H460 lung = conditions: 10 µM unless noted
HOP-92 NSCLC = conditions: 10 µM unless noted
NCI-H522 lung = conditions: 10 µM
786-0 renal = conditions: 10 µM unless noted
COLO 205 colon = conditions: 10 µM unless noted

Structure (SMILES)	growth (NCI-H23 lung)	growth (NCI-H226 lung)	growth (NCI-H322M lung)	growth (HOP-62 NSCLC)	growth (NCI-H460 lung)	growth (HOP-92 NSCLC)	growth (NCI-H522 lung)	growth (786-0 renal)	growth (COLO 205 colon)
O=C(COc1ccc(/C=C2\Oc3ccc4ccccc4c3C2=O)cc1)c1ccc([N+](=O)[O-])cc1	96.5%	105%	99.9%	118%	104%	96.7%	49%	103%	134%
C1CCC(C(CC2CCCCN2)C2CCCCC2)CC1 (stereo unspecified)	9.26% (active)	28%	49.8%	-81.6% (active)	-84.3% (active)	-2.64% (active)	-16.8% (active)	-86.7% (active)	-63.6% (active)
O=C(c1ccccc1)c1ccc(Oc2ccc([N+](=O)[O-])cc2[N+](=O)[O-])cc1	86.2%	48.4%	109%	99.1%	103%	52.9%	-26.6% (active)	71.9%	84%
CC(C)Sc1nc(Cl)c(C#N)c(-c2ccc(F)cc2)n1	100%	103%	102%	109%	113%	92.2%	86.8%	96.4%	115%
Cc1ccc(C(NC(=O)c2ccccc2)c2ccc3cccnc3c2O)cc1 (stereo unspecified)	23.5%	-6.24% (active)	25.3%	17.3%	4.02% (active)	24.8%	-5.42% (active)	-14.5% (active)	29.3%
NC(=NCCCCCCN=C(N)/N=C(\N)Nc1ccc(Cl)cc1)/N=C(\N)Nc1ccc(Cl)cc1	8.42% (active)	-9.31% (active)	19.8%	-25.3% (active)	-1.1% (active)	-3.2% (active)	-11.1% (active)	14%	-96.4% (active)
CSc1nc(Nc2ccc(S(=O)(=O)Nc3ccon3)cc2)c(C#N)c(-c2ccc(Cl)cc2)n1	94.2%	95%	98.3%	106%	112%	109%	84.9%	94.7%	108%
CCOC(=O)c1sc(NC(=O)COc2cccc(/C=C3\CCc4cc(OC)ccc4C3=O)c2)nc1C	89.5%	85.2%	99.8%	96.5%	80.8%	72.5%	43.9%	88.1%	135%
CCOC(=O)c1sc(NC(=O)COc2ccc(/C=C3\CCc4cc(OC)ccc4C3=O)cc2)nc1C	96.6%	92.2%	96.5%	103%	111%	106%	-2.75% (active)	90.7%	137%
O=C(O)c1ccc(CNS(=O)(=O)c2ccc3ccccc3c2)cc1	119%	100%	114%	112%	120%	132%	104%	106%	105%
O=C(NC1CCS(=O)(=O)C1)c1ccc(C(=O)c2ccccc2)cc1 (stereo unspecified)	98.9%	94.5%	128%	101%	104%	101%	90.9%	101%	102%
CC(=O)Nc1ccc(C(=O)COc2ccc(/C=C3\CCc4ccccc4C3=O)cc2)cc1	108%	94.8%	108%	113%	124%	114%	92.4%	97%	143%
CC[n+]1c(/C=C/c2ccc(N3CCCC3)cc2)cccc1/C=C/c1ccc(N2CCCC2)cc1	-67.9% (active)	-65.7% (active)	-86.7% (active)	-54.4% (active)	-84.3% (active)	-73.3% (active)	-83.2% (active)	-82.3% (active)	-83.1% (active)
COc1cc(/C=N/NC(=O)c2ccc(C(F)(F)F)nc2Nc2ccc(Cl)cc2C)ccc1O	47.9%	39.6%	25.5%	9.04% (active)	24.5%	40%	44.6%	4.66% (active)	51.8%
